Bioassay records: PubChem, The Scripps Research Institute Molecular Screening Center
hcDAF12 agonist – activators of H. contortus DAF-12 nuclear receptor | HEK293 hcDAF-12 lit1-tk-luc reporter, luminescence; 0% DMSO, 100% Δ7-dafachronic acid | activation, % at 6.8 µM | 1.4% of 370,000 active;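 active = activation above the mean of all tested compounds plus 3 SD, cut at about 5.5% in these data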;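 note: 100% = response to 3 µM Δ7-dafachronic acid high control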
DAX1 inh-1 – DAX1 (NR0B1) inhibition, primary screen; inhibition, % at 6.8 µM; HEK293T StAR-luciferase reporter, SF-1/DAX-1 repression relief; 1.1% of 370,000 active;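 active = inhibition above the mean over all tested compounds plus 3 SD, cut at about 3.6% in these data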;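 note: 0% = DAX-1 cells with DMSO and 100% = cells lacking DAX-1 with DMSO; higher inhibition means more luminescence from relief of DAX-1 repression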
ssDAF12 agonist – S. stercoralis DAF-12 activation, primary screen; activation, % at 6.8 µM; HEK293 ssDAF-12/GRIP1 lit1-tk-luc reporter, luminescence; % of 3 µM dafachronic acid response; 1% of 370,000 active; AID 652126;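 active = activation above the mean over all tested compounds plus 3 SD, cut at about 0.9% in these data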;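 note: 0% = DMSO-only wells and 100% = 3 µM delta7-dafachronic acid wells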
hgDAF12 agonist – agonists of H. glycines DAF-12 nuclear receptor | HEK293 GAL4-hgDAF12 UAS-luciferase reporter, agonist luminescence; normalized to butyrate control | activation, % at 6.8 µM | 1.8% of 370,000 active;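 active = activation above a cutoff set at the mean of all screened compounds plus 3 SD, cut at about 10% in these data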;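 note: 0% = DMSO wells and 100% = sodium butyrate wells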
AHR act – activators of human aryl hydrocarbon receptor; 2.5% of 320,000 active; AHR-responsive luciferase reporter cells, luminescence; P35869; AID 2796; activation, % at 5 µM; in the data active = activation above about 47%;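 note: 0% = vehicle wells and 100% = reference agonist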
Target sequence (P35869 whole entry, looked up): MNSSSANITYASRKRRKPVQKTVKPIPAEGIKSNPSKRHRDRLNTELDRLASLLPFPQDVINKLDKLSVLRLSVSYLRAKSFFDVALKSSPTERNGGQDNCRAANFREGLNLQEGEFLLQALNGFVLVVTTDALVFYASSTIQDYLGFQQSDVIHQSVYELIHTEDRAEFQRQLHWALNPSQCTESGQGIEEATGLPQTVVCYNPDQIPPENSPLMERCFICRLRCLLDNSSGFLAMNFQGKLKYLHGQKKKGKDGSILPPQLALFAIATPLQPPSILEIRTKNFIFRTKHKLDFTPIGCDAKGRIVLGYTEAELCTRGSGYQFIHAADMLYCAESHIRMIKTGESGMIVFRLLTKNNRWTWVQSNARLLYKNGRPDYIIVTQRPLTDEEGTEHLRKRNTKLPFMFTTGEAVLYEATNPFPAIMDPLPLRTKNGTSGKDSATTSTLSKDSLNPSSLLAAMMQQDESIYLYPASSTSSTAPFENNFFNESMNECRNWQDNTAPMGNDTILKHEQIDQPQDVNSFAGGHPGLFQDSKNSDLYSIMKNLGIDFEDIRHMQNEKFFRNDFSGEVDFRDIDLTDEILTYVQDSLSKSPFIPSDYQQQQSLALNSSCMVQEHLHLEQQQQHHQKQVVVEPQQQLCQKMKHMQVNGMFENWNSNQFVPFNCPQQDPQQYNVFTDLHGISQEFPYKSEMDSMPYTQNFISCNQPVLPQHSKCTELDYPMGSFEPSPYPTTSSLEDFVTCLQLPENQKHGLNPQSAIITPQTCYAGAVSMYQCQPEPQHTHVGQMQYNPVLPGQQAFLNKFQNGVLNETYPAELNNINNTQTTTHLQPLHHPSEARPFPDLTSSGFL
DAX1 inh-2 – inhibits human nuclear receptor DAX1. P51843. HEK293 Gal4-DAX1 luciferase reporter, luminescence. inhibition, % at 6.75 µM. 0.99% of 340,000 active. AID 504766;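 active = inhibition above the mean over all tested compounds plus 3 SD, cut at about 4.2% in these data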;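 note: 0% = DAX1-transfected cells with DMSO and 100% = empty-vector control cells with DMSO; inhibition shows as a rise in luminescence from relieved DAX1 repression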
* hit, by the source's call; · = no result shown. The list is not random: actives were taken first. Their share in the collection is about 5.7%.

SMILES	hcDAF12 agonist	DAX1 inh-1	ssDAF12 agonist	hgDAF12 agonist	AHR act	DAX1 inh-2
Cc1ccc(CS(=O)(=O)c2ccccc2-c2nnc(-c3ccc(Cl)cc3)o2)cc1	-1	0	-1	1	-1	-1
C=CCn1c(SCC(=O)Nc2ccc(Br)cc2)nc(O)c(CC)c1=O	-2	-1	-1	-1	5	0
O=C(NCCc1ccccc1)c1oc2ccccc2c1COc1ccccc1	-3	0	-2	2	4	1
CSc1ccc(C(c2c(C(=O)O)[nH]c3ccccc23)c2c(C(=O)O)[nH]c3ccccc23)cc1	5.6*	0	-1	0	16	2
Cc1cc(C)cc(-n2c(C)cc(C(=O)CSc3nnnn3C)c2C)c1	-1	-1	-1	2	9	-1
O=C(Nc1ccn(CC(=O)N2CCN(c3ccccn3)CC2)c(=O)n1)OCc1ccccc1	-1	0	-1	-3	-3	0
Cc1cccc(OCC(=O)Nc2nc(-c3ccncc3)cs2)c1	-2	-1	-2	0	-4	0
Cn1c2ccccc2c2cc(C(=O)NNC(=O)CCl)sc21	6.2*	-2	-1	-2	62*	-2
COc1ccccc1-c1nc(COc2ccc(Cl)cc2Cl)no1	2	1	0	5	0	4.6*
O=C(COC(=O)COc1ccc(Cl)cc1)Nc1ncc(Br)s1	0	1	-1	1	·	2
CC1(C)CC(NC(=O)COc2ccc3c4c(c(=O)oc3c2)CCCC4)CC(C)(C)N1	0	0	-1	2	-1	1
N#Cc1ccccc1NC(=O)CN1C(=O)NC2(CCCC2)C1=O	5	0	-1	-1	18	4.7*
O=C(c1cc(COc2ccc(F)cc2F)on1)N1CCSCC1	2	3	-1	12*	0	1
N#Cc1ccc(COC(=O)c2ccc3c(c2)OCO3)cc1	-1	-2	0	0	0	0
CN(C)CCNC(=O)c1cc2c(=O)n(C)c3ccccc3c2n1C	5	0	-1	-1	25	4
Cn1c(C(=O)NCCc2ccccc2)cc(=O)n(C)c1=O	-1	0	-2	5	0	0
CCn1c(SCC(=O)c2c[nH]c3ccccc23)nc2cc(S(=O)(=O)N3CCOCC3)ccc21	5.6*	0	-1	-1	38	2
CNS(=O)(=O)c1ccc(NC(=O)c2csc(C)c2)cc1	-2	-1	0	0	2	1
Cc1cc2oc(C(=O)NCC(c3ccco3)N3CCCC3)c(C)c2cc1C (configuration not stated)	3	2	3.6*	4	·	2
CCc1cc(C(=O)Nc2nc(-c3ccccn3)cs2)sc1C	4	-1	0	5	30	6.7*
COc1ccc2c(=O)c(-c3ccc4c(c3)OCO4)coc2c1	5.7*	3	1	17*	-6	2
Cc1ccccc1NC(=S)c1nc2ccccc2[nH]1	5.8*	0	1.2*	8	47*	0
COc1ccc(/C=N/S(=O)(=O)c2cccs2)cc1	-1	0	3.0*	1	2	0
COc1ccc(-c2cc3ncnc(Cl)c3s2)cc1	4	1	0	11*	9	1
CCOc1ccc2nc(NC(=O)CSc3ccccc3)sc2c1	-1	0	-1	2	11	1
CCOc1ccc2nc(NS(=O)(=O)Cc3ccccc3)sc2c1	1	-1	0	3	0	10*
O=C(O)CSc1nnc(-c2ccc(Cl)cc2Cl)n1-c1ccc(Br)cc1	-2	0	-1	0	-1	0
CC1CCC2(CC1)NC(=O)N(CC(=O)NCCc1c[nH]c3ccccc13)C2=O (configuration not stated)	2	-2	0	3	8	1
CC12CC3(C)CC(C)(C1)CC(C(N)=O)(C2)C3	-2	0	-2	3	4	5.8*
